Data reported in PubChem BioAssay (Tox21).
“And” between values parts separate entries of the source, which are not always exact repeats. Equal entries are not always repeated. Results filed as inconclusive are left out. Some structures have more than one record in an assay (separate samples or runs), and their calls can disagree. The source made the active and inactive calls. Unless noted, calls follow the shape of the full dose curve.

Tests used:
[1] = Nuclear factor erythroid 2-related factor 2/antioxidant responsive element (Nrf2/ARE) small molecule agonists: qHTS cell viability counter screen in human keratinocytes (AID 1919968; active = well fitted curve in the direction sought with a large enough effect in the repeat runs; an effect the other way counts as inactive or inconclusive; also: nearly all actives have a fitted effect of over 55% in size; also: potency is read from the fitted curve at half-maximal effect)
In short: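 CellTiter-Fluor fluorescence, read 1 h after reagent, gave viability in the same wells as the ARE-luciferase assay. KeratinoSens cells (1,500/well) had 23 h compound exposure at 37 C/5% CO2 following 5 h plating.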

[2] = Nuclear factor erythroid 2-related factor 2/antioxidant responsive element (Nrf2/ARE) small molecule agonists: luciferase reporter gene qHTS assay in human keratinocytes (AID 1919969); also: nearly all actives have a fitted effect of over 35% in size; also: potency is read from the fitted curve at half-maximal effect
[3] = biological target: Gonadotropin-releasing hormone receptor (Homo sapiens) (UniProt P30968); experiment: Human gonadotropin-releasing hormone receptor (GnRHR) small molecule agonists, calcium flux assay in GnRHR-HEK293 cells (AID 1920063); also: nearly all actives have a fitted effect of over 35% in size
In short: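 Agonist mode: compounds at 15 concentrations, in triplicate, went onto calcium dye-loaded GnRHR-HEK293 cells. Intracellular calcium was then followed as 480/540 nm fluorescence at 1 s intervals over 3 min.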

[4] = biological target: KiSS-1 receptor (Homo sapiens) (UniProt Q969F8); experiment: Human kisspeptin (KISS1R) small molecule agonists, calcium flux assay in KISS1R-HEK293 cells (AID 1920064; active = well fitted curve in the direction sought with a large enough effect in the repeat runs; an effect the other way counts as inactive or inconclusive)
In short: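 Agonist mode: intracellular calcium rise tracked at 1 s intervals over 3 min (480/540 nm) immediately after compound addition to dye-loaded KISS1R-HEK293 stable cells. Each compound tested at 15 concentrations in triplicate.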

[5] = G protein-coupled receptor (GPCR) small molecule agonists, calcium flux assay: HEK293 wild type cell line counter screen (AID 1920065)
In short: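 Calcium flux counter screen: compound added in agonist mode at 15 concentrations in triplicate to dye-loaded parental HEK293 cells. Fluorescence (480/540) read kinetically for 3 min; ATP served as positive control.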

[6] = p53 small molecule agonists, cell-based qHTS assay with human liver microsomes (AID 1963577);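 also: p53 response element beta-lactamase reporter cells with liver microsomes plus NADPH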
In short: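 Steps: plate p53RE-bla cells, incubate 5 h at 37 C; add compound in DMSO; add microsomes (0.5 mg/mL final) and NADPH (0.5 mg/mL final); incubate 16 h at 37 C; add LiveBLAzer, 2 h RT; read fluorescence.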

[7] = p53 small molecule agonists, cell-based qHTS assay with rat liver microsomes (AID 1963578)
In short: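 Metabolic activation is supplied by rat liver microsomes with NADPH (each 0.5 mg/mL final). p53RE-bla cells incubate with compound 16 h at 37 C; reporter activity is measured by LiveBLAzer fluorescence.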

[8] = p53 small molecule agonists, cell-based qHTS assay with human liver microsomes: qHTS cell viability counter screen (AID 1963579); also: nearly all actives have a fitted effect of over 45% in size
In short: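 After the 460/530 nm beta-lactamase read, CellTiter-Glo was added to the same wells and luminescence measured after 30 min at room temperature, giving viability of p53RE-bla cells treated 16 h with compounds plus microsomes and NADPH.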

[9] = p53 small molecule agonists, cell-based qHTS assay with rat liver microsomes: qHTS cell viability counter screen (AID 1963580); also: nearly all actives have a fitted effect of over 45% in size
In short: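 Rat liver microsome (0.5 mg/mL final) and NADPH (0.5 mg/mL final) co-incubation with compounds for 16 h at 37 C on HCT-116 p53RE-bla cells; cytotoxicity taken from intracellular ATP luminescence.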

[10] = p53 small molecule agonists, cell-based qHTS assay: qHTS cell viability counter screen (AID 1963581); also: nearly all actives have a fitted effect of over 45% in size
In short: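 Counter screen read by CellTiter-Glo luminescence (ATP content, 30 min at room temperature), run in the same wells as the beta-lactamase reporter read. HCT-116 p53RE-bla cells saw compounds for 16 h at 37 C.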

[11] = p53 small molecule agonists, cell-based qHTS assay (AID 1963582; active = well fitted activation curve with a large enough effect in the signal ratio in the repeat runs, not every such curve was filed as active; the % refers to the signal ratio)
In short: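 Read-out is beta-lactamase FRET fluorescence after 2 h at room temperature with LiveBLAzer B/G substrate. p53 response element-bla cells were treated 16 h at 37 C with compounds in DMSO, added 5 h after seeding.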

[12] = biological target: 5-hydroxytryptamine receptor 2A (Homo sapiens) (UniProt P28223); experiment: 5-hydroxytryptamine receptor 2A (HTR2A) small molecule antagonists, cell-based qHTS assay (AID 1963586); also: nearly all actives have a fitted effect of over 45% in size
In short: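 CHO cells stably expressing human HTR2A were plated for 18 h at 37 C, then loaded with calcium dye for 1 h. Compounds were preincubated 5 min at room temperature before DOI (4 nM solution) was added. Kinetic fluorescence was read for 3 min.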

[13] = biological target: 5-hydroxytryptamine receptor 2A (Homo sapiens) (UniProt P28223); experiment: 5-hydroxytryptamine receptor 2A (HTR2A) small molecule agonists, cell-based qHTS assay (AID 1963587); also: nearly all actives have a fitted effect of over 30% in size
In short: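 Kinetic calcium-flux fluorescence (2 min, 1 sec intervals) after compound addition in agonist mode. HTR2A-CHO cells were cultured 18 h, then dye-loaded 1 h at 37 C.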

[14] = biological target: Muscarinic acetylcholine receptor M1 (Homo sapiens) (UniProt P11229); experiment: Cholinergic receptor muscarinic 1 (CHRM1) small molecule antagonists, cell-based qHTS assay (AID 1963588); also: nearly all actives have a fitted effect of over 40% in size
In short: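 Compounds were tested at 15 concentrations in three independent runs. Dye-loaded CHRM1-CHO cells were exposed 5 min at room temperature before stimulation by acetylcholine added at 50nM. Intracellular calcium was read kinetically on FDSS for 3 min.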

[15] = biological target: Muscarinic acetylcholine receptor M1 (Homo sapiens) (UniProt P11229); experiment: Cholinergic receptor muscarinic 1 (CHRM1) small molecule agonists, cell-based qHTS assay (AID 1963589); also: nearly all actives have a fitted effect of over 35% in size
In short: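 Agonist-mode calcium-flux screen: compounds at 15 concentrations, three independent runs, were pin-transferred onto dye-loaded human CHRM1-CHO cells. Fluorescence was then recorded kinetically every second over minutes.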

[16] = cAMP Responsive Elements (CRE) small molecule agonists, cell-based qHTS assay (AID 1963590)
In short: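 Agonist mode: compound added to CRE-bla HEK 293T cells (2,000/well, 18 h after plating) for 3 h at 37 C/5% CO2. Reporter activity detected via FRET beta-lactamase substrate, 2 h room-temperature loading.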

[17] = cAMP Responsive Elements (CRE) small molecule antagonists, cell-based qHTS assay (AID 1963591; active = well fitted inhibition curve with a large enough effect in the signal ratio in the repeat runs, not every such curve was filed as active; the % refers to the signal ratio)
In short: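 Antagonist mode: compounds are added alongside the adenylyl cyclase activator NKH477 (0.25 uM final) to CRE-bla HEK293T cells for 3 h. LiveBLAzer FRET substrate, 2 h at room temperature, reports bla expression.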

[18] = biological target: Beta-2 adrenergic receptor (Homo sapiens) (UniProt P07550); experiment: Adrenergic beta2 receptor (ADRB2) small molecule antagonists, cell-based qHTS assay (AID 1963592); also: series mostly up to about 92 µM; nearly all actives have a fitted effect of over 50% in size
In short: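 Assay format: CHO-ADRB2 cells, 18-20hr seeding at 37C/5% CO2, then compound plus 1nM isoproterenol agonist mix for 0.5hr RT. Homogeneous time-resolved fluorescence cAMP detection after 1hr, expressed as 665/615 nm ratio.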

[19] = biological target: D(2) dopamine receptor (Homo sapiens) (UniProt P14416); experiment: Dopamine D2 receptor (DRD2) small molecule agonists, cell-based qHTS assay (AID 1963594); also: nearly all actives have a fitted effect of over 35% in size
In short: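 cAMP accumulation in DRD2-HEK293 cells measured by HTRF after 1 h detection; compounds added 10 min before NKH477 (200nM […]) forskolin-analogue stimulation, 30 min at room temperature, with Ro20-1724 present at 0.1 mM final.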

[20] = biological target: D(2) dopamine receptor (Homo sapiens) (UniProt P14416); experiment: Dopamine D2 receptor (DRD2) small molecule antagonists, cell-based qHTS assay (AID 1963595; active = well fitted inhibition curve with a large enough effect in the signal ratio in the repeat runs, with a control signal flat; the % refers to the signal ratio)
In short: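 Antagonist mode in DRD2-HEK293 cells: after compound addition with 0.1 mM Ro20-1724, cells received quinpirole (12 nM) and NKH477 (200 nM) for 30 min at room temperature; HTRF cAMP read after 1 h detection.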

Measured: Potency

KiSS-1 receptor (Homo sapiens), sequence (Q969F8 whole entry, looked up): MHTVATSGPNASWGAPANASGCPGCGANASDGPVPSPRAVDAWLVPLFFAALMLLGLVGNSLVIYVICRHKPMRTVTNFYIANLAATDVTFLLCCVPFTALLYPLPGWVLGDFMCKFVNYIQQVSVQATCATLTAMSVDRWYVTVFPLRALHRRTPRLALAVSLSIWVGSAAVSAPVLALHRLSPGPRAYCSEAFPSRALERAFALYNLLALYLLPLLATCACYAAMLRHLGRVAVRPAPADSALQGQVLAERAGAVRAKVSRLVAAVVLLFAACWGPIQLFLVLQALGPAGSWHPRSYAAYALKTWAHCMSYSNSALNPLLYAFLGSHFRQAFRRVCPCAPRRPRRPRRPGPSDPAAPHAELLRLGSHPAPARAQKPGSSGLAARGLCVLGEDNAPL
5-hydroxytryptamine receptor 2A (Homo sapiens), sequence (P28223 whole entry, looked up): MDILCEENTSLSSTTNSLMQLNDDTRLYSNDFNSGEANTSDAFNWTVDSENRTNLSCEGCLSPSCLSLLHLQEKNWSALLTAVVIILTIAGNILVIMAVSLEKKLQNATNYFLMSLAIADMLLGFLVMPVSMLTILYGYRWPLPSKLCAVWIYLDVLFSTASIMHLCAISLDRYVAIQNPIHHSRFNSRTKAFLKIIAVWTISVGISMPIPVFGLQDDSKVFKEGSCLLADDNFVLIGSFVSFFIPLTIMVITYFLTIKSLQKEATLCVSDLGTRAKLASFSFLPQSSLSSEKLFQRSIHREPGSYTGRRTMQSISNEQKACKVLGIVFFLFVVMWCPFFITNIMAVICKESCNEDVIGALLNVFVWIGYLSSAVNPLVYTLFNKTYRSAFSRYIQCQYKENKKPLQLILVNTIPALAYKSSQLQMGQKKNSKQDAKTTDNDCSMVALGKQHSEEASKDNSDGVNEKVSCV
D(2) dopamine receptor (Homo sapiens), sequence (P14416 whole entry, looked up): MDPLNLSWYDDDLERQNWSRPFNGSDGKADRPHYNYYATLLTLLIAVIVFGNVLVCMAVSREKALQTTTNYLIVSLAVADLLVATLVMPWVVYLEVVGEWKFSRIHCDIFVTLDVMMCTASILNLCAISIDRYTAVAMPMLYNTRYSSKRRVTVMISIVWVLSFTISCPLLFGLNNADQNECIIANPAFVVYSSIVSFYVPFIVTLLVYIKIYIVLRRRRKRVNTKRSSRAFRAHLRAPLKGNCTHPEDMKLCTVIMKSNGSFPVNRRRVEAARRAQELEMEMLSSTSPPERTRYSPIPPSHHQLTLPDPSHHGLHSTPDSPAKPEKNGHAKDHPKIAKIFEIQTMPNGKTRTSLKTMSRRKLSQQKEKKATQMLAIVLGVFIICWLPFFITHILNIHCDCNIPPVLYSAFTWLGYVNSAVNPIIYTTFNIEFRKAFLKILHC
Beta-2 adrenergic receptor (Homo sapiens), sequence (P07550 whole entry, looked up): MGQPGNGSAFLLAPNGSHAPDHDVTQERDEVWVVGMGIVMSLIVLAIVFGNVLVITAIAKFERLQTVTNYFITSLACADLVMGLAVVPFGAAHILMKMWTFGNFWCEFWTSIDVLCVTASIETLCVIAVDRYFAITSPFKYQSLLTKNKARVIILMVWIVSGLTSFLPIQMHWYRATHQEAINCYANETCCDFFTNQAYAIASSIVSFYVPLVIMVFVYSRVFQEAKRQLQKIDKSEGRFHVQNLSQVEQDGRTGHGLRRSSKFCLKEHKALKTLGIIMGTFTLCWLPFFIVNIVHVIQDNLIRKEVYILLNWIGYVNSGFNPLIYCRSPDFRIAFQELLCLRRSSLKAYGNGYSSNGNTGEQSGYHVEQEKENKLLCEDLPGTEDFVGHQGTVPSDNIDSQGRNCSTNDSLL
Gonadotropin-releasing hormone receptor (Homo sapiens), sequence (P30968 whole entry, looked up): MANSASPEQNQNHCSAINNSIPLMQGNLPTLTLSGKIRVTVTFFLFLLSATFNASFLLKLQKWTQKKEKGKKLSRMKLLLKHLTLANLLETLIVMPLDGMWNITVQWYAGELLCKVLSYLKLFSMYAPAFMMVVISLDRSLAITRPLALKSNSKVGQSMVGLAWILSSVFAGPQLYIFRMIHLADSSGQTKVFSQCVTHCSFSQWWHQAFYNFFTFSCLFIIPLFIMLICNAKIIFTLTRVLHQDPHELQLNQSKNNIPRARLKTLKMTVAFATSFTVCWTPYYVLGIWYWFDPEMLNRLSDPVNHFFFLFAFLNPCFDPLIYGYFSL
Muscarinic acetylcholine receptor M1 (Homo sapiens), sequence (P11229 whole entry, looked up): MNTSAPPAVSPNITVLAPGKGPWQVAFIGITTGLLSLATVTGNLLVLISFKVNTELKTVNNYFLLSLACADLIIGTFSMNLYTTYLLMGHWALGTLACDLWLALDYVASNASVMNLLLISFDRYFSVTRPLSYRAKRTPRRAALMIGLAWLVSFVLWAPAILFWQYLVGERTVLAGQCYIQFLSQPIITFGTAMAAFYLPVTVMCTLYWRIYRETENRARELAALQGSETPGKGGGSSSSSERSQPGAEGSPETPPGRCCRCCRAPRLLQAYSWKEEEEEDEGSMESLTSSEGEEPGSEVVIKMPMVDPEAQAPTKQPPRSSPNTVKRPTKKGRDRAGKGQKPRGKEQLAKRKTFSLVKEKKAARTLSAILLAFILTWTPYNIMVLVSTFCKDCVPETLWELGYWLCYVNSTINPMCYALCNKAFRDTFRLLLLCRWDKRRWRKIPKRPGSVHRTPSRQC

O=C1CCc2ccccc2O1
not listed: [20]
inactive: all other assays above

Cc1cc(C2(c3cc(C)c(O)cc3C)OS(=O)(=O)c3ccccc32)c(C)cc1O
active: [1] 21.7 µM and 19.3 µM
not listed: [19] | [20]
inactive: all other assays above

CCC(C)(O)CCCC(C)C (stereo unspecified)
inactive: all assays above

NC(=O)N/N=C/c1ccc([N+](=O)[O-])o1
inactive and 30.6 µM (active): [2]
inactive: all other assays above

CCCCC(=O)O
inactive: all assays above

C=CCOC(=O)C(=C)C
inactive: all assays above

CC(=O)OC/C=C(\C)CCC=C(C)C
inactive: all assays above

COC(=O)CCC(=O)OC
inactive: all assays above

CC(=O)Nc1ccc(C(=O)O)cc1
not listed: [20]
inactive: all other assays above

Cc1cc(Cc2ccc(N)c(C)c2)ccc1N
inactive: all assays above

CCCCC(CC)COC(=O)CCCCC(=O)OCC(CC)CCCC (stereo unspecified)
inactive: all assays above

C=CC(=O)OCCC(=O)O
inactive: all assays above

CCOCC(=O)O
inactive: all assays above

CC(=O)CC/C=C(\C)CCC=C(C)C
inactive: all assays above

CC(O)CC(C)(C)O (stereo unspecified)
inactive: all assays above
